Screening data from PubChem BioAssay.
Hits are enriched below; roughly 2.8% of the tested compounds scored in any of these assays.
HIF-2a block = blocks HIF-2a reporter activity | 786-0 RCC cells HIF-2a reporter, luciferase luminescence, overnight | inhibition, % at 18.8 µM | hit rate 0.72% among 360,000 | AID 624352;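 active means inhibition of the luminescence signal of 40% or more relative to plate controls, in a single-dose primary screen at 18.75 µM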
KKLEB tox = reduces viability of KKLEB cystic fibrosis airway cells; KKLEB CF airway cells viability, ATPlite luminescence, overnight; hits give low values; cells stimulated with P. aeruginosa culture filtrate; activity change (cytotoxicity), % at 5 µM; hit rate 0.36% among 360,000;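 active means corrected activity change at or below -50% at 5 µM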
CF NFkB inh = inhibitors of cystic fibrosis induced NF-kB; hit rate 0.86% among 360,000; KKLEB NF-kB-GFP reporter, PAF-induced, GFP fluorescence overnight; inhibition, % at 5 µM;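 active means at least 50% inhibition at 5 µM, scaled per plate between neutral and stimulator controls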;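 further: PAF is a Pseudomonas aeruginosa culture filtrate used as stimulus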
Peg3 promoter = inhibitors of Peg3 promoter | inhibition, % at 20 µM | HeLa PEG-Prom luciferase reporter, luminescence, overnight | hit rate 1.7% among 360,000;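 active means inhibition of at least 50% at 20 µM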
B2AR ag = activates human beta-2 adrenergic receptor causing internalization; Am2.2-beta2AR cells, FAP receptor internalization, flow cytometry; AID 504454; hit rate 0.43% among 340,000; response, % (no concentration beside the values); P07550;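 active means response above a set limit, near 3 SD of response in nonfluorescent compounds, cut at about 42% in these data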
Target sequence (P07550 whole entry, looked up): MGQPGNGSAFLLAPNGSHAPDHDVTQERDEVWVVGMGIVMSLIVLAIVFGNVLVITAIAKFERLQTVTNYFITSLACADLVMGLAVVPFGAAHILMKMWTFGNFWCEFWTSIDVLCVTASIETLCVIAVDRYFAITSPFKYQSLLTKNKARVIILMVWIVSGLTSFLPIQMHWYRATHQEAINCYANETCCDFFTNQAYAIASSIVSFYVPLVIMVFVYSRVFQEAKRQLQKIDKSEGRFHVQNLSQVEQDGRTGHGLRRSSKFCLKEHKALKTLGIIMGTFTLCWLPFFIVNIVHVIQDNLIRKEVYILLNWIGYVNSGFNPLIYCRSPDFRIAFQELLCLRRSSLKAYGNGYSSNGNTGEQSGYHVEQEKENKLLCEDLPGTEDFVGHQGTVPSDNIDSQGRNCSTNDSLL
TRPM1 prom inh = MITF TRPM1 promoter inhibition in SK-MEL-5 cells; SK-MEL-5 TRPM1 promoter luciferase, 24 h; inhibition, % at 12.5 µM; hit rate 0.83% among 330,000;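 active means mean inhibition across replicates of 60% or more, whatever share of single replicates reaches that level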
CF NFkB conf = confirmation of cystic fibrosis induced NF-kB inhibitors | shares compounds with CF NFkB inh | KKLEB CF airway cells, PAF-induced NF-kB-GFP fluorescence, overnight | inhibition, % at 5 µM | hit rate 64% among 1,300; in the data active means inhibition above about 40%;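 further: stimulus PAF is a Pseudomonas aeruginosa filtrate and not platelet activating factor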
Mdm2 MdmX conf = Mdm2/MdmX (human) interaction inhibition, confirmed; inhibition, % at 8 µM; SaOS-2 split-luciferase Mdm2/MdmX complementation, luminescence; hit rate 99% among 740; shares compounds with HIF-2a block;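 active means mean inhibition of the luminescence signal across two replicates at or above 26 percent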
HIF-2a inh conf = HIF-2a inhibition, single concentration confirmation. shares compounds with HIF-2a block. 786-0 RCC cells, HIF-2a luciferase reporter luminescence, overnight. inhibition, % at 18.8 µM. hit rate 56% among 1,800. AID 651580;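 active means mean inhibition across four replicates of at least 40 percent at the single tested concentration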
HIF-1a cs = HIF-1a inhibition counter-screen for HIF-2a hits; shares compounds with HIF-2a block; hit rate 72% among 1,800; inhibition, % at 18.8 µM; MiaPaCa-2 HIF-1a luciferase reporter, desferoxamine, overnight; AID 651589;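 active means mean inhibition of the reporter signal across four replicates at the single tested dose of 50% or more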
A number is an active result; . = inactive; / = no result given.

SMILES | HIF-2a block | KKLEB tox | CF NFkB inh | Peg3 promoter | B2AR ag | TRPM1 prom inh | HIF-2a inh conf | HIF-1a cs | others
Cc1cccc(N2C(=O)NC(=O)/C(=C\c3cnc(-c4ccccc4)nc3)C2=O)c1 | . | . | . | . | . | . | / | /
COc1ccc(C(=O)CC(c2ccc3c(c2)OCO3)c2c(O)c3ccccc3oc2=O)cc1OC (configuration not stated) | . | . | . | . | / | / | / | /
CC(=O)OC[C@]12CCC(C)=C[C@H]1O[C@@H]1[C@H](O)[C@@H](OC(C)=O)[C@@]2(C)[C@]12CO2 | 90 | -56 | 104 | 108 | 103 | 91 | 81 | 105
Cc1c(C(=O)c2cccc3ccccc23)c2cccc3c2n1[C@H](CN1CCOCC1)CO3 | 70 | . | 55 | 79 | . | . | 46 | 79 | CF NFkB conf=64
CCCCCn1c(=O)c(C(=O)Nc2ccccc2Cl)c(O)c2ccccc21 | . | . | . | . | . | . | / | /
COc1cc(/C=C/[N+](=O)[O-])ccc1O | 70 | . | . | . | . | . | 52 | .
CCCCCCCSc1cc(OC)c(CCNC)cc1OC | 44 | . | . | 112 | . | 102 | . | 106
CC1=NNC(=O)C1Br (configuration not stated) | . | . | . | . | . | . | / | /
CCOC(=O)c1cccc(C2=C(CNC(=O)c3ccc([N+](=O)[O-])cc3)[C@H]3CC[C@@H](C2)N3Cc2ccccc2)c1 | . | . | . | . | / | / | / | /
CCOC(=O)[C@]12Cc3cc(C)ccc3[C@H]1N(C(C)C)C(=O)c1ccccc12 | 88 | / | / | / | / | / | 93 | 108
CNC(C)Cc1ccccc1Sc1ccc(O)cc1 (configuration not stated) | 50 | . | . | . | . | . | . | .
C=C1C(=O)O[C@@H]2C[C@@H](C)[C@@H]3C=CC(=O)[C@@]3(C)[C@@H](O)[C@H]12 | 97 | -60 | 88 | 92 | . | 106 | / | / | Mdm2 MdmX conf=100
COC(=O)C(Cc1ccc(N(CCCl)CCCl)cc1)N=Cc1ccccc1O (configuration not stated) | 72 | . | 75 | 97 | . | 62 | . | 100 | Mdm2 MdmX conf=103
CC12CCC3C(CC=C4CC(O)CCC43C)C1CC(=CN1CCOCC1)C2=O (configuration not stated) | . | . | . | . | . | . | / | /
Cc1cccc(NC(=O)COC(=O)c2cc(C)n(C3CC3)c2C)c1 | . | . | . | . | . | . | / | /
C[C@@H]1CN([C@H](C)CO)C(=O)CCCn2nncc2CO[C@@H]1CN(C)C(=O)Oc1ccccc1 | . | . | . | . | / | / | / | /
CCOC(=O)[C@]12Cc3cc(C)ccc3[C@H]1N(CCC(=O)OC)C(=O)c1cc(OC)ccc12 | . | / | / | / | / | / | / | /
CC(=O)c1c(C)n(C2CCCCC2)c2ccc(O)cc12 | . | . | 96 | . | . | . | / | / | CF NFkB conf=100;Mdm2 MdmX conf=85
CC(C)[C@H]1C(=O)O[C@H](C(C)C)C(=O)N(C)[C@@H](C(C)C)C(=O)O[C@H](C(C)C)C(=O)N(C)[C@@H](C(C)C)C(=O)O[C@H](C(C)C)C(=O)N1C | . | . | . | . | . | 78 | / | / | Mdm2 MdmX conf=94
NC(=S)c1cn(C2OC(CO)C(O)C2O)c2ncnc(N)c12 (configuration not stated) | 52 | -79 | 90 | 107 | . | 82 | . | 105
CCOC(=O)Cn1cc(C(=O)c2ccccc2F)c2ccccc21 | . | . | . | . | . | . | / | /
Nc1ncnc2c1ccn2[C@@H]1O[C@H](CO)[C@@H](O)[C@H]1O | 35 | -97 | 87 | 100 | . | / | . | 103 | Mdm2 MdmX conf=103
CC[C@@]1(O)C(=O)OCc2c1cc1n(c2=O)Cc2cc3c(NC(=O)CN)cccc3nc2-1 | . | . | . | . | . | . | / | / | Mdm2 MdmX conf=97
COc1ccc(NC(=S)N2Cc3ccccc3-n3nncc3C2)c(OC)c1 | . | . | . | . | / | / | / | /
Nc1cc(Cl)c2nonc2c1[N+](=O)[O-] | 94 | -76 | 76 | 107 | 73 | 93 | 97 | 103
SMILES | HIF-2a block | KKLEB tox | CF NFkB inh | Peg3 promoter | B2AR ag | TRPM1 prom inh | HIF-2a inh conf | HIF-1a cs | others
O=[N+]([O-])c1cccc(NP(=O)(Oc2ccccc2)Oc2ccccc2)c1 | 42 | . | . | . | . | . | 43 | .
NC(N)=N/N=C/c1cn(-c2ccccc2)nc1-c1cccs1 | . | . | . | 106 | . | . | / | / | Mdm2 MdmX conf=103
CCOC(=O)[C@]12Cc3cc(OC)ccc3[C@H]1N(C1CCCCC1)C(=O)c1cc(OC)ccc12 | 88 | / | / | / | / | / | 89 | 105
Cc1nc2cc(-c3cccc(F)c3)nn2c(C)c1CCC(=O)N1CCC2(CC1)OCCO2 | 75 | . | . | . | . | . | 82 | 53
Cc1ccc(-c2nc3ccccc3c(=O)n2-c2cccc(O)c2)cc1 | . | . | . | . | . | . | / | /
COc1c2c(cc3c1OCO3)CCN(C)C2 | . | . | . | . | . | . | / | /
COc1cc2c(cc1O)C[C@H]1NCCc3cc4c(c-2c31)OCO4 | 50 | . | . | . | . | . | . | 104
Nc1cc(Cl)cc(C(=O)O)c1Cl | . | . | . | . | . | . | / | /
CC[N+](CC)(CC)CCCOC(=O)C(O)(c1ccccc1)C1CCCCC1 (configuration not stated) | . | . | . | . | . | . | / | /
CC(=O)Nc1ccc(OC(=O)N2CCCCC2)cc1 | 85 | . | . | . | . | . | 95 | 53
C[C@H]1CCC/C=C/[C@@H]2C[C@H](O)C[C@H]2[C@H](O)/C=C/C(=O)O1 | 60 | . | 76 | . | . | 81 | 43 | 75 | Mdm2 MdmX conf=96
CC12CCC(=O)C=C1C=CC1C2CCC2(C)C(O)CCC12 (configuration not stated) | . | . | . | . | . | . | / | /
CC(=O)c1cn(Cc2ccccc2F)c2ccccc12 | . | . | . | . | . | . | / | /
O=C(Nc1cccc(OC(=O)N2CCCCC2)c1)N1CCCCC1 | . | . | . | . | . | . | / | /
O=C(Nc1ccc(C(=O)O)cc1)Oc1ccc(N(CCCl)CCCl)cc1 | . | . | . | . | / | / | / | /
COC(=O)C1=C(c2ccc(OC(F)(F)F)cc2)C[C@@H]2CC[C@H]1N2C(=O)NC1Cc2ccccc2C1 | . | . | . | . | . | . | / | /
CCCCCCNc1nc(OC)nc(N2CC3CC(C2)c2cccc(=O)n2C3)n1 (configuration not stated) | . | . | . | . | . | . | / | /
Cn1cc(C(=O)OCC(=O)NC2CCCC2)c2ccccc21 | . | . | . | . | . | . | / | /
Cn1cccc1/C=C1/C(=O)NC(=O)N(C(C)(C)C)C1=O | . | . | . | . | . | . | / | /
